Numbering of substitutions follows the chain as printed.

From article PMC11006913 come the findings set out here.

What all share (test): PBM; 200 nM protein, PBS
Common to all, as to conditions: dsDNA, one strand shown

The target of assay [1] is HOXC10 (Homo sapiens, UniProt Q9NYD6 254-340).
For assay [2], the target named is HOXC10 (Homo sapiens, UniProt Q9NYD6 254-340, K271E).
For a further assay, the target named is CRX (Homo sapiens, UniProt O43186 26-111, R41L).
Assay [3] concerns the target ALX4 (Homo sapiens, UniProt Q9H161 200-286).
The target in assay [4] is PRRX1 (Homo sapiens, UniProt P54821 80-166, F113S).
PRRX1 (Homo sapiens, UniProt P54821 80-166, F113S), sequence (P54821 80-166 F113S): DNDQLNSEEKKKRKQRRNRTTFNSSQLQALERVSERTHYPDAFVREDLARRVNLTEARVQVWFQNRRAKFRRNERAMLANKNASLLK
Assay [5] has as its target ALX4 (Homo sapiens, UniProt Q9H161 200-286, Q225E).
Assay [6] has as its target PRRX1 (Homo sapiens, UniProt P54821 80-166).
The target of assay [7] is PROP1 (Homo sapiens, UniProt O75360 56-141).
PROP1 (Homo sapiens, UniProt O75360 56-141), sequence (O75360 56-141): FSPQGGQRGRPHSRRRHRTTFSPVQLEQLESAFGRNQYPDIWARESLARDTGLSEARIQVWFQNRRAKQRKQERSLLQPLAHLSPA
Assay [8] has as its target PROP1 (Homo sapiens, UniProt O75360 56-141, R99H).
In assay [9] the target is PROP1 (Homo sapiens, UniProt O75360 56-141, F88S).
PROP1 (Homo sapiens, UniProt O75360 56-141, F88S), sequence (O75360 56-141 F88S): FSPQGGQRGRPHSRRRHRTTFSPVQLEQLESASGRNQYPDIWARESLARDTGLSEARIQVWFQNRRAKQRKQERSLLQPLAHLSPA
Assay [10] addresses MSX2 (Homo sapiens, UniProt P35548 130-214, R199I).
Assay [11] concerns the target MSX2 (Homo sapiens, UniProt P35548 130-214).
The target of assay [12] is MSX2 (Homo sapiens, UniProt P35548 130-214, F161Y).
MSX2 (Homo sapiens, UniProt P35548 130-214, F161Y), sequence (P35548 130-214 F161Y): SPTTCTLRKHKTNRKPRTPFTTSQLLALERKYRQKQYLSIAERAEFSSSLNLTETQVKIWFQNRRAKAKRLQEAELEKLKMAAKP
The target of assay [13] is ALX3 (Homo sapiens, UniProt O95076 139-225, N203S).
ALX3 (Homo sapiens, UniProt O95076 139-225, N203S), sequence (O95076 139-225 N203S): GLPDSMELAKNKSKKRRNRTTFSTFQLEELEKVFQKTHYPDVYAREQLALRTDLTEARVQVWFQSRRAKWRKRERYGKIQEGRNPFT
Assay [14] deals with T1, PAX4 (Homo sapiens, UniProt O43316 9-242, R200K).
T1 sequence: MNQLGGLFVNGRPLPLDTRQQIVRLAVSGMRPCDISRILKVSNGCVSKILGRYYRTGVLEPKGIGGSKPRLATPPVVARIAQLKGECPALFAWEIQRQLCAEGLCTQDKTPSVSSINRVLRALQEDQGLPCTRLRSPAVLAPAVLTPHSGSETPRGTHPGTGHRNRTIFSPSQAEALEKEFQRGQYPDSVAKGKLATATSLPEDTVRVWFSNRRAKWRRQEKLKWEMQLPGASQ

Assay [15] deals with T2, PAX4 (Homo sapiens, UniProt O43316 9-242).
T2 sequence: T1 sequence with K192R

Assay [16] deals with ALX1 (Homo sapiens, UniProt Q15699 118-204, L144V).
ALX1 (Homo sapiens, UniProt Q15699 118-204, L144V), sequence (Q15699 118-204 L144V): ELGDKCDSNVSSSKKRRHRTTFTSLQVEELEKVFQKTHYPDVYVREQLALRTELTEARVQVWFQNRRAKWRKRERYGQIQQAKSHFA
The target of assay [17] is ALX3 (Homo sapiens, UniProt O95076 139-225, N203Q).
ALX3 (Homo sapiens, UniProt O95076 139-225, N203Q), sequence (O95076 139-225 N203Q): as the sequence (O95076 139-225 N203S) above, with S65Q counted along it
For assay [18], the target named is T3, PAX4 (Homo sapiens, UniProt O43316 9-242, R200Q).
T3 sequence: T1 sequence with K192Q

Assay [19] concerns the target ALX1 (Homo sapiens, UniProt Q15699 118-204, L144R).
Assay [20] has as its target T4, PAX4 (Homo sapiens, UniProt O43316 9-242, F177V).
T4 sequence: T1 sequence with F169V, K192R

Assay [21] concerns the target ALX3 (Homo sapiens, UniProt O95076 139-225).
Assay [22] concerns the target T5, PAX4 (Homo sapiens, UniProt O43316 9-242, F177Y).
T5 sequence: T1 sequence with F169Y, K192R

Assay [23] concerns the target ALX3 (Homo sapiens, UniProt O95076 139-225, L168Q).
In assay [24] the target is ALX3 (Homo sapiens, UniProt O95076 139-225, L168V).
ALX3 (Homo sapiens, UniProt O95076 139-225, L168V), sequence (O95076 139-225 L168V): as the sequence (O95076 139-225 N203S) above, with L30V, S65N counted along it
The target in assay [25] is T6, PAX4 (Homo sapiens, UniProt O43316 9-242, R227W).
T6 sequence: T1 sequence with K192R, R219W

The target in assay [26] is NKX3-2 (Homo sapiens, UniProt P78367 192-278, P234S).
NKX3-2 (Homo sapiens, UniProt P78367 192-278, P234S), sequence (P78367 192-278 P234S): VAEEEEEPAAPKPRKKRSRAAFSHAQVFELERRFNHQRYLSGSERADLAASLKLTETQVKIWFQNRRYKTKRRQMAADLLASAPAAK
Assay [27] concerns the target NKX3-2 (Homo sapiens, UniProt P78367 192-278).
Assay [28] has as its target T7, NKX2-6 (Homo sapiens, UniProt A6NCS4 118-204).
T7 sequence: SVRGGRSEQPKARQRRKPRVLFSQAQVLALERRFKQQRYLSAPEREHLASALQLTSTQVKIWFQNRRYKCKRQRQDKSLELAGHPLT

The target in assay [29] is T8, NKX2-6 (Homo sapiens, UniProt A6NCS4 118-204, F151L).
T8 sequence: T7 sequence with F34L

Assay [30] addresses VAX1 (Homo sapiens, UniProt Q5SQQ9 86-172).
Assay [31] deals with VAX1 (Homo sapiens, UniProt Q5SQQ9 86-172, T142I).
VAX1 (Homo sapiens, UniProt Q5SQQ9 86-172, T142I), sequence (Q5SQQ9 86-172 T142I): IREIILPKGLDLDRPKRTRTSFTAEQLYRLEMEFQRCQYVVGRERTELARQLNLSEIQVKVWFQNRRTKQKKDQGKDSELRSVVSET
Assay [32] concerns the target VAX1 (Homo sapiens, UniProt Q5SQQ9 86-172, K157R).

ALX4 (Homo sapiens, UniProt Q9H161 200-286), sequence (Q9H161 200-286): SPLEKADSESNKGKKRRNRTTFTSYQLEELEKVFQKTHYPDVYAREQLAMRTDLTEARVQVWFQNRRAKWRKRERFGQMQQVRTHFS
HOXC10 (Homo sapiens, UniProt Q9NYD6 254-340), sequence (Q9NYD6 254-340): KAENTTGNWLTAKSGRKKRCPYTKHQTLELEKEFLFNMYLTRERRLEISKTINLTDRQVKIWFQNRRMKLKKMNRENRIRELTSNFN
ALX4 (Homo sapiens, UniProt Q9H161 200-286, Q225E), sequence (Q9H161 200-286 Q225E): as the sequence (Q9H161 200-286) above, with Q26E counted along it
HOXC10 (Homo sapiens, UniProt Q9NYD6 254-340, K271E), sequence (Q9NYD6 254-340 K271E): as the sequence (Q9NYD6 254-340) above, with K18E counted along it
PRRX1 (Homo sapiens, UniProt P54821 80-166), sequence (P54821 80-166): as the sequence (P54821 80-166 F113S) above, with S34F counted along it
MSX2 (Homo sapiens, UniProt P35548 130-214), sequence (P35548 130-214): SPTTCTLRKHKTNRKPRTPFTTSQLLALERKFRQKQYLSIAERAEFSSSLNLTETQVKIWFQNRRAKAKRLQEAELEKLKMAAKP
VAX1 (Homo sapiens, UniProt Q5SQQ9 86-172), sequence (Q5SQQ9 86-172): as the sequence (Q5SQQ9 86-172 T142I) above, with I57T counted along it
CRX, sequence (O43186 26-111 R41L): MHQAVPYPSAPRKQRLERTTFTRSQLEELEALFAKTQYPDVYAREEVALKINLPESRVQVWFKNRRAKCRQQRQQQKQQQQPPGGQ
ALX1 (Homo sapiens, UniProt Q15699 118-204, L144R), sequence (Q15699 118-204 L144R): as the sequence (Q15699 118-204 L144V) above, with V27R counted along it
NKX3-2 (Homo sapiens, UniProt P78367 192-278), sequence (P78367 192-278): as the sequence (P78367 192-278 P234S) above, with S43P counted along it
VAX1 (Homo sapiens, UniProt Q5SQQ9 86-172, K157R), sequence (Q5SQQ9 86-172 K157R): as the sequence (Q5SQQ9 86-172 T142I) above, with I57T, K72R counted along it
ALX3 (Homo sapiens, UniProt O95076 139-225, L168Q), sequence (O95076 139-225 L168Q): as the sequence (O95076 139-225 N203S) above, with L30Q, S65N counted along it
ALX3 (Homo sapiens, UniProt O95076 139-225), sequence (O95076 139-225): as the sequence (O95076 139-225 N203S) above, with S65N counted along it
PROP1 (Homo sapiens, UniProt O75360 56-141, R99H), sequence (O75360 56-141 R99H): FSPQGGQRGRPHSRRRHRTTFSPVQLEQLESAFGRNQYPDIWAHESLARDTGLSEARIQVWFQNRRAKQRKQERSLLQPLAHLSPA
MSX2 (Homo sapiens, UniProt P35548 130-214, R199I), sequence (P35548 130-214 R199I): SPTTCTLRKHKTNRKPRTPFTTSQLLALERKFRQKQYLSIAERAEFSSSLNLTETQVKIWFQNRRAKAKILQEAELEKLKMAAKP

Turning to TATTAAGA, the binding signal with HOXC10 [1] is 11.2 upbm affinity estimate (log intensity, higher = more binding, comparable within an allelic series); with HOXC10 [2], 10.9 upbm affinity estimate (log intensity, higher = more binding, comparable within an allelic series); with CRX it was 10.6 upbm affinity estimate (log intensity, higher = more binding, comparable within an allelic series).
As for CGAGGGCA, the binding signal is 8.31 upbm affinity estimate (log intensity, higher = more binding, comparable within an allelic series) in the assay with ALX4 [3]; 9.29 upbm affinity estimate (log intensity, higher = more binding, comparable within an allelic series) with PRRX1 [4]; 8.26 upbm affinity estimate (log intensity, higher = more binding, comparable within an allelic series) with ALX4 [5]; 9.63 upbm affinity estimate (log intensity, higher = more binding, comparable within an allelic series) with PRRX1 [6].
As for ACATTACC, the binding signal with ALX4 [3] is 10.7 upbm affinity estimate (log intensity, higher = more binding, comparable within an allelic series).
Regarding CTCGGCCA, the binding signal with HOXC10 [1] is 10.1 upbm affinity estimate (log intensity, higher = more binding, comparable within an allelic series); with HOXC10 [2], 10.1 upbm affinity estimate (log intensity, higher = more binding, comparable within an allelic series); with PROP1 [7], 6.9 upbm affinity estimate (log intensity, higher = more binding, comparable within an allelic series); with PROP1 [8] it was 6.67 upbm affinity estimate (log intensity, higher = more binding, comparable within an allelic series); with PROP1 [9] it was 6.71 upbm affinity estimate (log intensity, higher = more binding, comparable within an allelic series).
Regarding AGGGCACC, the binding signal in the assay with ALX4 [3] was 7.93 upbm affinity estimate (log intensity, higher = more binding, comparable within an allelic series); with PRRX1 [4], 9.03 upbm affinity estimate (log intensity, higher = more binding, comparable within an allelic series); with ALX4 [5] it was 8.09 upbm affinity estimate (log intensity, higher = more binding, comparable within an allelic series); with MSX2 [10], 9.47 upbm affinity estimate (log intensity, higher = more binding, comparable within an allelic series); with MSX2 [11], 9.48 upbm affinity estimate (log intensity, higher = more binding, comparable within an allelic series); in the assay with MSX2 [12], 9.58 upbm affinity estimate (log intensity, higher = more binding, comparable within an allelic series). Also, in the assay with PRRX1 [6], the binding signal is 9.28 upbm affinity estimate (log intensity, higher = more binding, comparable within an allelic series).
Turning to AAGTTTAC, in the assay with ALX4 [3], the binding signal is 9.93 upbm affinity estimate (log intensity, higher = more binding, comparable within an allelic series).
For the sequence TAACGAAA, the binding signal with ALX4 [3] was 10.6 upbm affinity estimate (log intensity, higher = more binding, comparable within an allelic series).
As to TTAAATAA, the binding signal with HOXC10 [1] was 11.4 upbm affinity estimate (log intensity, higher = more binding, comparable within an allelic series); with HOXC10 [2] it was 11.1 upbm affinity estimate (log intensity, higher = more binding, comparable within an allelic series); in the assay with ALX3 [13], 8.72 upbm affinity estimate (log intensity, higher = more binding, comparable within an allelic series).
For TAAGTCGA, the binding signal with ALX4 [3] was 10 upbm affinity estimate (log intensity, higher = more binding, comparable within an allelic series).
For TACTTAGA, the binding signal with HOXC10 [1] is 10.8 upbm affinity estimate (log intensity, higher = more binding, comparable within an allelic series); with MSX2 [11], 11.1 upbm affinity estimate (log intensity, higher = more binding, comparable within an allelic series); in the assay with MSX2 [12], 10.9 upbm affinity estimate (log intensity, higher = more binding, comparable within an allelic series).
With AAATTAAC, the binding signal is 13.5 upbm affinity estimate (log intensity, higher = more binding, comparable within an allelic series) in the assay with ALX4 [3]; 11.6 upbm affinity estimate (log intensity, higher = more binding, comparable within an allelic series) in the assay with PAX4 [14]; 12.2 upbm affinity estimate (log intensity, higher = more binding, comparable within an allelic series) with PAX4 [15]; 12.7 upbm affinity estimate (log intensity, higher = more binding, comparable within an allelic series) with ALX4 [5]; 11.4 upbm affinity estimate (log intensity, higher = more binding, comparable within an allelic series) in the assay with ALX1 [16]; 8.36 upbm affinity estimate (log intensity, higher = more binding, comparable within an allelic series) with ALX3 [17]. The binding signal with PAX4 [18] is 11.9 upbm affinity estimate (log intensity, higher = more binding, comparable within an allelic series); with ALX1 [19], 11.1 upbm affinity estimate (log intensity, higher = more binding, comparable within an allelic series); with PAX4 [20], 10.5 upbm affinity estimate (log intensity, higher = more binding, comparable within an allelic series); with ALX3 [21] it was 12.2 upbm affinity estimate (log intensity, higher = more binding, comparable within an allelic series); with PAX4 [22], 10.9 upbm affinity estimate (log intensity, higher = more binding, comparable within an allelic series); with ALX3 [23], 10.3 upbm affinity estimate (log intensity, higher = more binding, comparable within an allelic series). Also, the binding signal in the assay with ALX3 [24] was 9.64 upbm affinity estimate (log intensity, higher = more binding, comparable within an allelic series); with PAX4 [25], 10.9 upbm affinity estimate (log intensity, higher = more binding, comparable within an allelic series); with ALX3 [13], 8.57 upbm affinity estimate (log intensity, higher = more binding, comparable within an allelic series).
As for AGGCTTCG, the binding signal with HOXC10 [1] is 9.94 upbm affinity estimate (log intensity, higher = more binding, comparable within an allelic series); with HOXC10 [2], 10 upbm affinity estimate (log intensity, higher = more binding, comparable within an allelic series).
CAGCGCGG: the binding signal was 10 upbm affinity estimate (log intensity, higher = more binding, comparable within an allelic series) with HOXC10 [1] and 9.95 upbm affinity estimate (log intensity, higher = more binding, comparable within an allelic series) in the assay with HOXC10 [2].
Consider CCCATAAC, for which the binding signal with ALX4 [3] was 9.61 upbm affinity estimate (log intensity, higher = more binding, comparable within an allelic series).
On the same count and under the same terms, next, CCACTAAC: 10 upbm affinity estimate (log intensity, higher = more binding, comparable within an allelic series); CAACATTA: 10.5 upbm affinity estimate (log intensity, higher = more binding, comparable within an allelic series).
Regarding AAGTACCG, the binding signal is 11 upbm affinity estimate (log intensity, higher = more binding, comparable within an allelic series) with HOXC10 [1]; 12.4 upbm affinity estimate (log intensity, higher = more binding, comparable within an allelic series) in the assay with NKX3-2 [26]; 12.5 upbm affinity estimate (log intensity, higher = more binding, comparable within an allelic series) with NKX3-2 [27].
Regarding CGCCAGCG, the binding signal is 10 upbm affinity estimate (log intensity, higher = more binding, comparable within an allelic series) in the assay with HOXC10 [1] and 9.94 upbm affinity estimate (log intensity, higher = more binding, comparable within an allelic series) with HOXC10 [2].
Regarding CGAAGGCC, the binding signal with ALX4 [3] is 8.29 upbm affinity estimate (log intensity, higher = more binding, comparable within an allelic series); with PAX4 [14] it was 9.2 upbm affinity estimate (log intensity, higher = more binding, comparable within an allelic series); with PAX4 [15] it was 9.31 upbm affinity estimate (log intensity, higher = more binding, comparable within an allelic series); with ALX4 [5], 8.19 upbm affinity estimate (log intensity, higher = more binding, comparable within an allelic series); with NKX2-6 [28], 9.35 upbm affinity estimate (log intensity, higher = more binding, comparable within an allelic series); in the assay with PAX4 [18] it was 9.3 upbm affinity estimate (log intensity, higher = more binding, comparable within an allelic series). The binding signal in the assay with PAX4 [20] is 9.19 upbm affinity estimate (log intensity, higher = more binding, comparable within an allelic series); in the assay with PAX4 [22], 9.09 upbm affinity estimate (log intensity, higher = more binding, comparable within an allelic series); with NKX2-6 [29], 9.28 upbm affinity estimate (log intensity, higher = more binding, comparable within an allelic series); with PAX4 [25], 9.29 upbm affinity estimate (log intensity, higher = more binding, comparable within an allelic series).
For the sequence AATACTTA, in the assay with ALX4 [3], the binding signal was 10.5 upbm affinity estimate (log intensity, higher = more binding, comparable within an allelic series).
On the same count and under the same terms, under AATGGCCT stands 10.3 upbm affinity estimate (log intensity, higher = more binding, comparable within an allelic series); under ATGTCTTA, 9.38 upbm affinity estimate (log intensity, higher = more binding, comparable within an allelic series).
On the same count and under the same terms, next, CGGATAAC: 9.46 upbm affinity estimate (log intensity, higher = more binding, comparable within an allelic series).
Consider CGTCCGCC, for which the binding signal is 9.96 upbm affinity estimate (log intensity, higher = more binding, comparable within an allelic series) with HOXC10 [1]; 10 upbm affinity estimate (log intensity, higher = more binding, comparable within an allelic series) in the assay with HOXC10 [2]; 7.19 upbm affinity estimate (log intensity, higher = more binding, comparable within an allelic series) with VAX1 [30]; 7.31 upbm affinity estimate (log intensity, higher = more binding, comparable within an allelic series) in the assay with VAX1 [31]; 7.05 upbm affinity estimate (log intensity, higher = more binding, comparable within an allelic series) with VAX1 [32].
As for ATCTAAAC, the binding signal in the assay with ALX4 [3] is 9.7 upbm affinity estimate (log intensity, higher = more binding, comparable within an allelic series).
On to CATTCTAA, for which the binding signal with ALX4 [3] was 9.79 upbm affinity estimate (log intensity, higher = more binding, comparable within an allelic series).
On to TGATGGCA, for which the binding signal with HOXC10 [1] was 10.7 upbm affinity estimate (log intensity, higher = more binding, comparable within an allelic series); with VAX1 [30], 9.08 upbm affinity estimate (log intensity, higher = more binding, comparable within an allelic series); with VAX1 [31] it was 8.72 upbm affinity estimate (log intensity, higher = more binding, comparable within an allelic series).
As to AAATTCGA, in the assay with ALX4 [3], the binding signal was 10.7 upbm affinity estimate (log intensity, higher = more binding, comparable within an allelic series).
